# Assay results taken from the supplement of paper PMC8975748.
# Counter-ions that a name gives are not always drawn. ± gives the standard deviation of the averaged measurements.
# How the values were obtained:
# [1] = test system: Saccharomyces cerevisiae BY4741 SeMeCo community; assay: mean cell size (pixel area) (pixels); higher = larger cells; details: 10 µM; 24 h; SM minimal medium
# Summary of the method: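 Harmony analysis of automated confocal images of paraformaldehyde-fixed yeast gave the mean cell pixel area per well. The yeast was a Saccharomyces cerevisiae BY4741 community carrying four plasmids, each with a fluorescent marker and each complementing one auxotrophy, incubated for 24 h in SM medium containing drug at a final 10 µM in 384-well plates. Results are averaged over 3 replicates. Same SeMeCo high-content imaging drug screen: Selleck FDA-approved drugs at 10 µM, 24 h in SM medium, 384-well plates, 3 replicates.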
# [2] = test system: Saccharomyces cerevisiae BY4741 SeMeCo community; assay: z-score of prototroph abundance vs DMSO median; higher = larger share of this subpopulation than in DMSO controls; details: 10 µM; 24 h; SM minimal medium; subpopulation (auxotrophy): Prototroph
# Summary of the method: (§1)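 A community of Saccharomyces cerevisiae BY4741 was built from four plasmids that each restored one auxotrophy and encoded a distinct fluorescent protein. Pre-grown overnight to OD600 1.0 and diluted to 0.3, it was dispensed at 70 µl into 384-well plates acoustically predosed with library drugs for a final 10 µM, and grown 24 h in minimal SM medium. Cells were then paraformaldehyde-fixed and imaged by automated confocal microscopy. Thresholds and autofluorescence correction came from single-auxotroph fluorescent strains, and each subpopulation's abundance was scored as a z-score relative to the vehicle-well median.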
# [3] = test system: Saccharomyces cerevisiae BY4741 SeMeCo community; assay: z-score of subpopulation abundance vs DMSO median, subpopulation auxotrophic for M; higher = larger share of this subpopulation than in DMSO controls; details: 10 µM; 24 h; SM minimal medium; subpopulation (auxotrophy): M
# Summary of the method: as §1
# [4] = test system: Saccharomyces cerevisiae BY4741 SeMeCo community; assay: z-score of subpopulation abundance vs DMSO median, subpopulation auxotrophic for L; higher = larger share of this subpopulation than in DMSO controls; details: 10 µM; 24 h; SM minimal medium; subpopulation (auxotrophy): L
# Summary of the method: as §1
# [5] = test system: Saccharomyces cerevisiae BY4741 SeMeCo community; assay: z-score of subpopulation abundance vs DMSO median, subpopulation auxotrophic for U; higher = larger share of this subpopulation than in DMSO controls; details: 10 µM; 24 h; SM minimal medium; subpopulation (auxotrophy): U
# Summary of the method: as §1
# [6] = test system: Saccharomyces cerevisiae BY4741 SeMeCo community; assay: z-score of subpopulation abundance vs DMSO median, subpopulation auxotrophic for H; higher = larger share of this subpopulation than in DMSO controls; details: 10 µM; 24 h; SM minimal medium; subpopulation (auxotrophy): H
# Summary of the method: as §1
# [7] = test system: Saccharomyces cerevisiae BY4741 SeMeCo community; assay: z-score of subpopulation abundance vs DMSO median, subpopulation auxotrophic for LU; higher = larger share of this subpopulation than in DMSO controls; details: 10 µM; 24 h; SM minimal medium; subpopulation (auxotrophy): LU
# Summary of the method: as §1
# [8] = test system: Saccharomyces cerevisiae BY4741 SeMeCo community; assay: z-score of subpopulation abundance vs DMSO median, subpopulation auxotrophic for LM; higher = larger share of this subpopulation than in DMSO controls; details: 10 µM; 24 h; SM minimal medium; subpopulation (auxotrophy): LM
# Summary of the method: as §1
# [9] = test system: Saccharomyces cerevisiae BY4741 SeMeCo community; assay: z-score of subpopulation abundance vs DMSO median, subpopulation auxotrophic for HM; higher = larger share of this subpopulation than in DMSO controls; details: 10 µM; 24 h; SM minimal medium; subpopulation (auxotrophy): HM
# Summary of the method: as §1
# [10] = test system: Saccharomyces cerevisiae BY4741 SeMeCo community; assay: z-score of subpopulation abundance vs DMSO median, subpopulation auxotrophic for HU; higher = larger share of this subpopulation than in DMSO controls; details: 10 µM; 24 h; SM minimal medium; subpopulation (auxotrophy): HU
# Summary of the method: as §1
# [11] = test system: Saccharomyces cerevisiae BY4741 SeMeCo community; assay: z-score of subpopulation abundance vs DMSO median, subpopulation auxotrophic for UM; higher = larger share of this subpopulation than in DMSO controls; details: 10 µM; 24 h; SM minimal medium; subpopulation (auxotrophy): UM
# Summary of the method: as §1
# [12] = test system: Saccharomyces cerevisiae BY4741 SeMeCo community; assay: z-score of subpopulation abundance vs DMSO median, subpopulation auxotrophic for HL; higher = larger share of this subpopulation than in DMSO controls; details: 10 µM; 24 h; SM minimal medium; subpopulation (auxotrophy): HL
# Summary of the method: as §1
# [13] = test system: Saccharomyces cerevisiae BY4741 SeMeCo community; assay: z-score of subpopulation abundance vs DMSO median, subpopulation auxotrophic for HLU; higher = larger share of this subpopulation than in DMSO controls; details: 10 µM; 24 h; SM minimal medium; subpopulation (auxotrophy): HLU
# Summary of the method: as §1
# [14] = test system: Saccharomyces cerevisiae BY4741 SeMeCo community; assay: z-score of subpopulation abundance vs DMSO median, subpopulation auxotrophic for HLM; higher = larger share of this subpopulation than in DMSO controls; details: 10 µM; 24 h; SM minimal medium; subpopulation (auxotrophy): HLM
# Summary of the method: as §1
# [15] = test system: Saccharomyces cerevisiae BY4741 SeMeCo community; assay: z-score of subpopulation abundance vs DMSO median, subpopulation auxotrophic for HUM; higher = larger share of this subpopulation than in DMSO controls; details: 10 µM; 24 h; SM minimal medium; subpopulation (auxotrophy): HUM
# Summary of the method: as §1
# [16] = test system: Saccharomyces cerevisiae BY4741 SeMeCo community; assay: z-score of subpopulation abundance vs DMSO median, subpopulation auxotrophic for LUM; higher = larger share of this subpopulation than in DMSO controls; details: 10 µM; 24 h; SM minimal medium; subpopulation (auxotrophy): LUM
# Summary of the method: as §1
# [17] = test system: Saccharomyces cerevisiae BY4741 SeMeCo community; assay: z-score of subpopulation abundance vs DMSO median, subpopulation auxotrophic for HLUM; higher = larger share of this subpopulation than in DMSO controls; details: 10 µM; 24 h; SM minimal medium; subpopulation (auxotrophy): HLUM
# Summary of the method: as §1
SMILES,mean cell size [1],z-score of prototroph abundance [2],z-score of subpopulation abundance [3],z-score of subpopulation abundance [4],z-score of subpopulation abundance [5],z-score of subpopulation abundance [6],z-score of subpopulation abundance [7],z-score of subpopulation abundance [8],z-score of subpopulation abundance [9],z-score of subpopulation abundance [10],z-score of subpopulation abundance [11],z-score of subpopulation abundance [12],z-score of subpopulation abundance [13],z-score of subpopulation abundance [14],z-score of subpopulation abundance [15],z-score of subpopulation abundance [16],z-score of subpopulation abundance [17]
CONC(=O)Nc1ccc(-c2sc3c(c2CN(C)C)c(=O)n(-c2ccc(OC)nn2)c(=O)n3Cc2c(F)cccc2F)cc1 [Relugolix],12.2 ± 0.23,0.18,-1.52,0.15,0.32,0.68,-0.09,-0.08,-0.86,0.09,-0.12,-0.26,0.32,-0.07,-0.45,0.11,0.58
CCCCCOc1ccccc1/C(=C\SC)n1ccnc1 [Neticonazole Hydrochloride],11.8 ± 0.13,-8.79,-1.87,-1.5,-1.45,16.5,-2.84,-1.01,3.53,6.23,14.5,4.4,2.52,23.8,6.29,3.33,13
N#Cc1ccc2[nH]cc(CCCCN3CCN(c4ccc5oc(C(N)=O)cc5c4)CC3)c2c1 [Vilazodone HCl],12.34 ± 0.018,-0.4,1.09,0.01,-0.4,1.09,-0.14,0.25,0.6,0.14,-0.14,,-0.1,-0.45,0.23,0.66,-0.28
NC(=O)OCC(COC(N)=O)c1ccccc1 [Felbamate],12.33 ± 0.12,1.19,-0.21,-0.15,-0.1,-0.6,-0.71,-1.27,-1.32,-0.73,,-0.42,-1.23,-1.16,-0.71,-0.77,-0.68
O=C(O)CCC(=O)c1ccc(-c2ccccc2)cc1 [Fenbufen],12.8 ± 0.18,-0.31,0.67,0.14,0.32,0.71,1.1,0.1,-0.02,0.87,-0.92,0.57,-0.12,0.59,0.23,-0.23,0.69
CC(C)c1nc(N(C)S(C)(=O)=O)nc(-c2ccc(F)cc2)c1/C=C/[C@@H](O)C[C@@H](O)CC(=O)O [Rosuvastatin Calcium],11.6 ± 0.2,-1.23,-1.93,0.29,0.59,0.06,1.26,-1.44,3.45,2.1,2.31,,1.41,3.96,2.14,1.01,0.9
CCc1c2c(nc3ccc(OC(=O)N4CCC(N5CCCCC5)CC4)cc13)-c1cc3c(c(=O)n1C2)COC(=O)[C@]3(O)CC [Irinotecan HCl Trihydrate],12.5 ± 0.15,-0.17,1.27,-0.66,-0.91,0.65,-0.66,0.19,0.47,-0.6,-0.07,0.06,-0.35,0.91,0.52,0.14,0.04
C/C(=C\C(=O)OCCCCCCCCC(=O)O)C[C@@H]1OC[C@H](C[C@@H]2O[C@H]2[C@@H](C)[C@H](C)O)[C@@H](O)[C@H]1O [Mupirocin calcium],12.2 ± 0.29,,-0.19,-0.72,1.26,,0.56,-0.21,0.83,1.13,1.73,-0.37,0.12,-0.09,1.29,0.39,-0.25
C#C[C@]1(O)CC[C@H]2[C@@H]3CCC4=CC(=O)CC[C@@H]4[C@H]3CC[C@@]21CC [Levonorgestrel],12.4 ± 0.16,0.69,-0.18,-0.24,0.3,-0.72,-0.04,-0.89,-0.99,-0.13,-0.13,-0.95,0.05,-0.96,-0.08,-0.68,-0.86
COC(=O)Nc1nc2cc(C(=O)c3ccc(F)cc3)ccc2[nH]1 [Flubendazole],12.19 ± 0.12,0.01,-0.07,0.41,-0.99,1.19,-0.32,0.25,0.64,0.34,-0.47,0.98,0.3,-0.42,0.06,0.68,-0.02
Cc1nc2n(c(=O)c1CCN1CCC(c3noc4cc(F)ccc34)CC1)CCCC2O (centres undefined) [Paliperidone],12 ± 0.24,0.1,0.41,-0.99,0.75,-0.95,-0.02,-0.14,0.04,0.19,0.49,-1.06,-0.96,-1.03,0.09,-1.04,-0.53
COc1ccc(Cc2cnc(N)nc2N)cc1OC [Diaveridine],12.35 ± 0.055,0.22,0.6,-0.53,-0.37,,-0.41,-0.01,-0.29,-0.25,,-0.33,0.14,-0.26,0.18,-0.41,0.06
CO[C@@H]1[C@@H](O[C@@H]2O[C@H](C)[C@@H](O[C@H]3C[C@@](C)(O)[C@@H](O)[C@H](C)O3)[C@H](N(C)C)[C@H]2O)[C@@H](CC=O)C[C@@H](C)[C@@H](O[C@H]2CC[C@H](N(C)C)[C@@H](C)O2)/C=C/C=C/C[C@@H](C)OC(=O)C[C@H]1OC(C)=O [Acetylspiramycin (ASPM)],12.3 ± 0.32,-0.27,-0.27,1.91,-1.32,1,0.65,1.53,0.27,-0.58,-0.94,1.77,1.65,0.23,0.11,1.09,1.07
